Results from the supplement of paper PMC6555819.

Legend:
Experiment in all cases: PBM binding z-score (relative to random genomic background probes); higher = stronger binding; sequences stand for … in GC…GCGATTGACAGCGTAGAATGAAGG
[1] = test system: FXR:RXRa (NR concentration 270 nM, RXRa partner concentration 90 nM)
Outline: (§1)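 Random background probes are the reference for binding z-scores. These scores derive from regression-normalized fluorescence on custom Agilent 4×180K protein-binding microarrays incubated 1 h with ligand-free nuclear receptor dimers. Binding was detected with antibodies against each partner (one per run).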

[2] = test system: LXRa:RXRa (NR concentration 270 nM, RXRa partner concentration 90 nM)
Outline: as §1

[3] = test system: LXRa homodimer (NR concentration 270 nM)
Outline: as §1

[4] = test system: LXRb:RXRa (NR concentration 270 nM, RXRa partner concentration 90 nM)
Outline: as §1

[5] = test system: LXRb homodimer (NR concentration 270 nM)
Outline: as §1

[6] = test system: PPARa:RXRa (NR concentration 270 nM, RXRa partner concentration 90 nM)
Outline: as §1

[7] = test system: PPARg:RXRa (NR concentration 180 nM, RXRa partner concentration 90 nM)
Outline: as §1

[8] = test system: PPARg:RXRa 270nM:90nM, anti-RXR (NR concentration 270 nM, RXRa partner concentration 90 nM)
Outline: as §1

[9] = test system: PPARg:RXRa 30nM:10nM, anti-RXR (NR concentration 30 nM, RXRa partner concentration 10 nM)
Outline: as §1

[10] = test system: PPARg:RXRa 90nM:30nM, anti-RXR (NR concentration 90 nM, RXRa partner concentration 30 nM)
Outline: as §1

[11] = test system: PPARg:RXRa DBDmut IVT, anti-RXR (DBD mutation: RXRa K156A/R161A, NR concentration 270 nM, RXRa partner concentration 90 nM)
Outline: as §1

[12] = test system: PPARg:RXRa IVT, anti-PPARg (NR concentration 270 nM, RXRa partner concentration 90 nM)
Outline: as §1

[13] = test system: PPARg DBDmut:RXRa IVT, anti-PPARg (DBD mutation: PPARg1 K132A/R137A, NR concentration 270 nM, RXRa partner concentration 90 nM)
Outline: as §1

[14] = test system: PPARg DBDmut IVT, anti-PPARg (DBD mutation: PPARg1 K132A/R137A, NR concentration 270 nM)
Outline: as §1

[15] = test system: PPARg homodimer (NR concentration 180 nM)
Outline: as §1

[16] = test system: PXR:RXRa (NR concentration 270 nM, RXRa partner concentration 90 nM)
Outline: as §1

[17] = test system: PXR homodimer (NR concentration 270 nM)
Outline: as §1

[18] = test system: RARa:RXR (NR concentration 270 nM, RXRa partner concentration 90 nM)
Outline: as §1

[19] = test system: RARa homodimer (NR concentration 270 nM)
Outline: as §1

[20] = test system: RARb:RXRa (NR concentration 270 nM, RXRa partner concentration 90 nM)
Outline: as §1

Sequence	PBM binding z-score [1]	PBM binding z-score [2]	PBM binding z-score [3]	PBM binding z-score [4]	PBM binding z-score [5]	PBM binding z-score [6]	PBM binding z-score [7]	PBM binding z-score [8]	PBM binding z-score [9]	PBM binding z-score [10]	PBM binding z-score [11]	PBM binding z-score [12]	PBM binding z-score [13]	PBM binding z-score [14]	PBM binding z-score [15]	PBM binding z-score [16]	PBM binding z-score [17]	PBM binding z-score [18]	PBM binding z-score [19]	PBM binding z-score [20]
ATATGAAGGTTACATCCGGGTCATTCAGGCTATG	2.82	4.87	1.86	3.51	0.71	3.69	2.35	2.52	1	1.58	2.04	3.33	1.37	1.68	3.27	4.21	2.67	4.2	0.977	3.16
TCATATAGGTAATACAGGTGAAAGGCGGCATCTA	1.01	1.22	0.706	0.93	0.000841	2.25	2.3	3.69	4.62	4.1	4.33	3.42	1.73	1.03	1.29	1.04	0.592	1.33	1.69	0.697
CCTACTGGGCCAAAAAGGTCATTGAGGCCGATAA	3.73	4.24	2.98	4.11	0.134	4.69	3.3	3.92	1.27	3	3.53	3.88	-0.547	-0.0751	2.79	5.38	10.7	5.6	2.12	3.8
CCTACTGGGCCACGAAAGCTCATTGATTCAGTGA	-0.608	-0.413	-0.683	-1	-0.95	-0.132	1.08	1.15	-0.145	0.162	5.87	5.08	0.172	0.266	-0.477	-0.923	-0.798	-0.778	-0.375	-0.0436
ATCTCTAGGTAACGAGTTCAGTGAAAGAGAGGAC	0.481	0.764	0.708	0.738	0.449	2.04	1.69	1.73	0.509	1.26	4.09	3.44	0.909	0.668	0.806	2.31	2.89	0.857	0.668	1.35
TCTGCTAGGTAAACGATGGTCAGCTAATCTGCTA	-0.588	-0.334	-0.988	-0.606	-1.07	-0.0928	-0.293	0.636	1.68	1.22	1.06	0.192	-0.37	-0.397	-1.72	-0.369	-0.821	-0.233	-1.63	-0.0745
ATCGAAAGGTGGAAGGTGAGTATACCCACCCGAA	0.216	0.0772	-0.308	0.022	-0.0817	1.53	1.53	2.05	0.816	1.58	-0.723	0.561	0.498	0.266	0.464	0.15	-0.16	0.474	-0.403	0.83
CCTACTGGGCCAAAAAGGTCATTGTTGCCGATAA	3.25	4.03	2.95	4.03	0.141	4.47	2.62	4.03	1.19	2.96	3.95	3.99	-0.0573	-1.07	2.39	4.29	1.92	4.33	0.787	3.56
TCTCGGAGGACACCAAGGTCAGAGCTTTCCAGAG	1.66	1.05	0.191	1.09	-0.834	1.86	0.127	1.65	2.01	1.76	1.32	1.11	-0.509	-0.885	1.73	2.54	2.65	2.17	-0.289	3.27
ATCTCTAGGTATCAAGTTCAGTGAAAGAGAGGAC	0.749	0.772	0.719	0.674	1.24	0.806	0.577	1.44	0.214	1.15	0.507	1.03	1.04	1.12	0.949	1.05	2.18	0.725	1.18	1.59
GCATATAGGTAATACAAGGTGAAGGTCCGATTGT	0.87	1.46	0.0259	0.247	-0.268	1.09	1.25	1.12	0.453	0.748	4.57	3.17	0.671	0.932	0.421	0.391	0.248	1.23	0.491	0.573
TGAATGAGGTGATAAGATCAGGGAACGTTGCAAA	0.365	-0.0507	-0.391	-0.155	-0.466	1.08	0.727	1.24	0.758	0.92	1.64	2.01	0.612	0.281	-0.472	-0.0646	-0.0145	0.43	-0.23	0.351
CGTCCAAGGCCAAAGGTCAGTGAAGAGATGACGG	4.06	3.48	0.794	3.05	-0.142	5.2	7.29	6.97	5.65	7.26	0.453	3.33	-0.0649	-1.23	3.96	4.26	0.612	5.8	1.79	4.58
CGTCCAACGTCAGAGAGGTCAGTGAATGCCGAGT	1.61	1.76	0.849	1.75	-0.287	2.31	0.391	0.537	-0.521	-0.194	0.129	0.706	-0.788	-0.969	1.24	2.74	0.717	2.53	0.224	2.92
